Active and inactive are the calls of the source. Rule for the calls: active = hit-call score of the fitted dose curve at least 0.9, where 1 is the maximum; inactive = score below 0.9.
Columns and labels:
Details in all cases: mRNA level, 48 h; actives raise or lower the signal
[1] = read-out: Forkhead box O3 (FOXO3), FOXO3 (gene 2309); assay: LTEA_HepaRG_FOXO3: Life Technologies and Expression Analysis (LTEA) Assay for Forkhead box O3 (FOXO3) using HepaRG (AID 2283459)
Method in brief: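 FOXO3 transcript measured by qRT-PCR (normalized to ACTB, GAPDH, POLR2A) after 48 h exposure of HepaRG cells in serum-free induction medium. Duplicates, eight half-log concentrations up to 100 uM, 0.5% DMSO; gain or loss fitted against DMSO.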

[2] = read-out: ABC Transporter (ABCB1), ABCB1 (gene 5243); assay: LTEA_HepaRG_ABCB1: Life Technologies and Expression Analysis (LTEA) Assay for ABC Transporter (ABCB1) using HepaRG (AID 2283460)
Method in brief: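 ABCB1 transcript level measured by TaqMan qRT-PCR against three housekeeping genes after 48 h chemical exposure of differentiated HepaRG cells. Top concentration 100 uM, half-log steps, eight points, 0.5% DMSO vehicle; bidirectional fit relative to DMSO.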

[3] = read-out: growth arrest and DNA damage 45 (GADD45B), GADD45B (gene 4616); assay: LTEA_HepaRG_GADD45B: Life Technologies and Expression Analysis (LTEA) Assay for growth arrest and DNA damage 45 (GADD45B) using HepaRG (AID 2283461)
Method in brief: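 qRT-PCR read-out (Fluidigm TaqMan, housekeeping-normalized) of mRNA change in human HepaRG cells after 48 h chemical exposure; 8-point curve, top 100 uM, half-log steps, 0.5% DMSO vehicle; gain or loss fitted relative to DMSO baseline.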

[4] = read-out: ABC Transporter (ABCC3), ABCC3 (gene 8714); assay: LTEA_HepaRG_ABCC3: Life Technologies and Expression Analysis (LTEA) Assay for ABC Transporter (ABCC3) using HepaRG (AID 2283462)
Method in brief: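 qRT-PCR read-out of ABCC3 transcript, normalized to three housekeeping genes (ACTB, GAPDH, POLR2A), after 48 h chemical exposure of human HepaRG cells. Eight half-log concentrations, highest 100 uM, in 0.5% DMSO; gain or loss fitted relative to DMSO baseline.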

[5] = read-out: ABC Transporter (ABCB11), ABCB11 (gene 8647); assay: LTEA_HepaRG_ABCB11: Life Technologies and Expression Analysis (LTEA) Assay for ABC Transporter (ABCB11) using HepaRG (AID 2283463)
Method in brief: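 ABCB11 transcript levels quantified by TaqMan qRT-PCR against three housekeeping genes after 48 h chemical exposure of HepaRG cultures. Concentrations up to 100 uM in half-log steps, 0.5% DMSO vehicle; both induction and suppression scored.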

[6] = read-out: ABC Transporter (ABCC2), ABCC2 (gene 1244); assay: LTEA_HepaRG_ABCC2: Life Technologies and Expression Analysis (LTEA) Assay for ABC Transporter (ABCC2) using HepaRG (AID 2283464)
Method in brief: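 qRT-PCR (TaqMan, Fluidigm array) read-out of ABCC2 mRNA, normalized to three housekeeping genes. Differentiated HepaRG cells were treated 48 h in serum-free induction medium with 8-point half-log series from 100 uM in 0.5% DMSO; curves fitted bidirectionally relative to DMSO.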

[7] = read-out: Broad substrate specificity ATP-binding cassette transporter ABCG2 (Homo sapiens) (UniProt Q9UNQ0); assay: LTEA_HepaRG_ABCG2: Life Technologies and Expression Analysis (LTEA) Assay for ABC Transporter (ABCG2) using HepaRG (AID 2283465)
Method in brief: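 ABCG2 transcript was quantified by TaqMan qRT-PCR against three housekeeping genes in HepaRG cells. Cells were treated in duplicate for 48 h across an 8-point half-log series up to 100 uM, with 0.5% DMSO vehicle. Gain or loss versus DMSO was fit.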

[8] = read-out: ATP-citrate lyase (ACLY), ACLY (gene 47); assay: LTEA_HepaRG_ACLY: Life Technologies and Expression Analysis (LTEA) Assay for ATP-citrate lyase (ACLY) using HepaRG (AID 2283466)
Method in brief: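 ACLY mRNA quantified by qRT-PCR on Fluidigm arrays against three housekeeping genes, after 48 h chemical treatment of HepaRG cells (top concentration 100 uM, half-log steps, 0.5% DMSO vehicle). Up- or down-regulation fitted relative to DMSO.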

[9] = read-out: Peroxisomal acyl-coenzyme A oxidase 1 (ACOX1) gene, ACOX1 (gene 51); assay: LTEA_HepaRG_ACOX1: Life Technologies and Expression Analysis (LTEA) Assay for Peroxisomal acyl-coenzyme A oxidase 1 (ACOX1) gene using HepaRG (AID 2283467)
Method in brief: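 ACOX1 transcript levels were quantified by TaqMan qRT-PCR against three housekeeping genes after 48 h chemical exposure of differentiated human HepaRG cells. Exposure used eight half-log steps topping at 100 uM, 0.5% DMSO vehicle, in duplicate. Bidirectional curve fits were made relative to DMSO.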

[10] = read-out: Alkaline Phosphatase, Placental (ALPP) gene, ALPP (gene 250); assay: LTEA_HepaRG_ALPP: Life Technologies and Expression Analysis (LTEA) Assay for Alkaline Phosphatase, Placental (ALPP) gene using HepaRG (AID 2283468);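 for AC50: differentiated human HepaRG liver cells in serum-free induction medium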
Method in brief: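 qRT-PCR readout of ALPP mRNA (Fluidigm TaqMan), normalized to ACTB/GAPDH/POLR2A, after 48 h chemical exposure of HepaRG cells; 8-point half-log series, top 100 uM, 0.5% DMSO vehicle. Bidirectional curve fit versus DMSO baseline.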

[11] = read-out: Bcl-2 (BAD) gene, BAD (gene 572); assay: LTEA_HepaRG_BAD: Life Technologies and Expression Analysis (LTEA) Assay for Bcl-2 (BAD) gene using HepaRG (AID 2283469)
Method in brief: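 Read-out: qRT-PCR of BAD mRNA, normalized to three housekeeping genes. Human HepaRG cultures got 48 h chemical exposure in 0.5% DMSO, duplicate eight-point half-log series topping at 100 uM. Gain or loss of signal fitted versus DMSO vehicle.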

[12] = read-out: Bcl-2 (BAX) gene, BAX (gene 581); assay: LTEA_HepaRG_BAX: Life Technologies and Expression Analysis (LTEA) Assay for Bcl-2 (BAX) gene using HepaRG (AID 2283470)
Method in brief: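 qRT-PCR read-out of BAX mRNA, normalized to three housekeeping genes, after 48 h chemical exposure of human HepaRG cells in serum-free induction medium; eight-point half-log series, top 100 uM, 0.5% DMSO vehicle; bidirectional fit versus DMSO.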

[13] = read-out: adenosine kinase (ADK) gene, ADK (gene 132); assay: LTEA_HepaRG_ADK: Life Technologies and Expression Analysis (LTEA) Assay for adenosine kinase (ADK) gene using HepaRG (AID 2283471)
Method in brief: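 Following 48 h exposure of HepaRG cells in 0.5% DMSO (top concentration 100 uM, duplicate wells), ADK mRNA induction or suppression was measured by qRT-PCR, normalised to ACTB/GAPDH/POLR2A, and fitted bidirectionally relative to vehicle.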

[14] = read-out: Alpha-fetoprotein (AFP) gene, AFP (gene 174); assay: LTEA_HepaRG_AFP: Life Technologies and Expression Analysis (LTEA) Assay for Alpha-fetoprotein (AFP) gene using HepaRG (AID 2283472)
Method in brief: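 qRT-PCR (Fluidigm TaqMan) readout of AFP transcript, normalized to three housekeeping genes, fitted bidirectionally against 0.5% DMSO baseline. HepaRG cells received chemicals for 48 h in serum-free induction medium, top concentration 100 uM, half-log steps.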

BCL2L11 (gene 10018) = assay: LTEA_HepaRG_BCL2L11: Life Technologies and Expression Analysis (LTEA) Assay for Bcl-2 (BCL2L11) gene using HepaRG (AID 2283473)
Method in brief: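 HepaRG, 48 h exposure, 8-pt half-log series from 100 uM in 0.5% DMSO, duplicates; qRT-PCR (Fluidigm TaqMan) for BCL2L11, housekeeping-normalized; bidirectional curve fit relative to DMSO baseline.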

[15] = read-out: Apolipoprotein A-V (APOA5) gene, APOA5 (gene 116519); assay: LTEA_HepaRG_APOA5: Life Technologies and Expression Analysis (LTEA) Assay for Apolipoprotein A-V (APOA5) gene using HepaRG (AID 2283474)
Method in brief: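 HepaRG, 48 h chemical exposure in serum-free induction medium, 8-pt half-log series (top 100 uM), 0.5% DMSO vehicle, duplicates. Readout: APOA5 mRNA by qRT-PCR, housekeeping-normalized; bidirectional fit vs DMSO baseline.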

[16] = read-out: Apoptosis regulator Bcl-2 (Homo sapiens) (UniProt P10415); assay: LTEA_HepaRG_BCL2: Life Technologies and Expression Analysis (LTEA) Assay for Bcl-2 gene using HepaRG (AID 2283475)
Method in brief: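 qRT-PCR read-out (Fluidigm TaqMan) of BCL2 transcript, normalised to three housekeeping genes, after 48 h chemical exposure of HepaRG cells; 8-point half-log series, top 100 uM, 0.5% DMSO vehicle. Gain or loss of signal fitted relative to DMSO baseline.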

[17] = read-out: Bcl-2 (BID) gene, BID (gene 637); assay: LTEA_HepaRG_BID: Life Technologies and Expression Analysis (LTEA) Assay for Bcl-2 (BID) gene using HepaRG (AID 2283476)
Method in brief: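 HepaRG, 48 h exposure, 8-pt half-log series, top 100 uM, 0.5% DMSO vehicle, duplicates. Readout: BID mRNA by TaqMan qRT-PCR; housekeeping-normalized; bidirectional curve fit vs DMSO baseline.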

Caspase-3 (Homo sapiens) = Caspase-3 (Homo sapiens) (UniProt P42574); assay: LTEA_HepaRG_CASP3: Life Technologies and Expression Analysis (LTEA) Assay for cysteine-aspartic acid protease (CASP3) using HepaRG (AID 2283477)
Caspase-3 (Homo sapiens), sequence (P42574 whole entry, looked up): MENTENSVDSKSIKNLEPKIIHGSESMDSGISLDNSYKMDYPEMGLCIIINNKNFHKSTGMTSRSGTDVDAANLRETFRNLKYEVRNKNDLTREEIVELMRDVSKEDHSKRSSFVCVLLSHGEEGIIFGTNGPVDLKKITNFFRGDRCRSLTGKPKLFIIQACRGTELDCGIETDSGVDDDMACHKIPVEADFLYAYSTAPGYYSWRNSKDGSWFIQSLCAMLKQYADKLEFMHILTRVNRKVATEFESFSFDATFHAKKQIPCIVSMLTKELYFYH
Method in brief: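 HepaRG, 48 h exposure, 8 conc. (top 100 uM, half-log steps, duplicate), 0.5% DMSO vehicle; qRT-PCR of CASP3 transcript, housekeeping-normalised (ACTB/GAPDH/POLR2A); bidirectional curve fit vs DMSO baseline.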

[18] = read-out: Cytochrome P450 (CYP24A1), CYP24A1 (gene 1591); assay: LTEA_HepaRG_CYP24A1: Life Technologies and Expression Analysis (LTEA) Assay for Cytochrome P450 (CYP24A1) using HepaRG (AID 2283478)
Method in brief: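 qRT-PCR read-out: CYP24A1 transcript levels normalized to three housekeeping genes, bidirectional curve fits against 0.5% DMSO baseline. Human HepaRG cells treated 48 h with chemicals at eight concentrations from 100 uM in half-log steps.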

Measured: AC50

Apoptosis regulator Bcl-2 (Homo sapiens), sequence (P10415 whole entry, looked up): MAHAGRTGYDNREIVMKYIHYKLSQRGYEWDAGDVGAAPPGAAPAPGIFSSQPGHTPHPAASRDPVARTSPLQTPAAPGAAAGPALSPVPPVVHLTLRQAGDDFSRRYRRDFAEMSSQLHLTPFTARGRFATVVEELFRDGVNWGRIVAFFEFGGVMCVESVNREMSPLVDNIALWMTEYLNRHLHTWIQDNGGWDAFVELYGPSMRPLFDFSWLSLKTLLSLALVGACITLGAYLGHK
Broad substrate specificity ATP-binding cassette transporter ABCG2 (Homo sapiens), sequence (Q9UNQ0 whole entry, looked up): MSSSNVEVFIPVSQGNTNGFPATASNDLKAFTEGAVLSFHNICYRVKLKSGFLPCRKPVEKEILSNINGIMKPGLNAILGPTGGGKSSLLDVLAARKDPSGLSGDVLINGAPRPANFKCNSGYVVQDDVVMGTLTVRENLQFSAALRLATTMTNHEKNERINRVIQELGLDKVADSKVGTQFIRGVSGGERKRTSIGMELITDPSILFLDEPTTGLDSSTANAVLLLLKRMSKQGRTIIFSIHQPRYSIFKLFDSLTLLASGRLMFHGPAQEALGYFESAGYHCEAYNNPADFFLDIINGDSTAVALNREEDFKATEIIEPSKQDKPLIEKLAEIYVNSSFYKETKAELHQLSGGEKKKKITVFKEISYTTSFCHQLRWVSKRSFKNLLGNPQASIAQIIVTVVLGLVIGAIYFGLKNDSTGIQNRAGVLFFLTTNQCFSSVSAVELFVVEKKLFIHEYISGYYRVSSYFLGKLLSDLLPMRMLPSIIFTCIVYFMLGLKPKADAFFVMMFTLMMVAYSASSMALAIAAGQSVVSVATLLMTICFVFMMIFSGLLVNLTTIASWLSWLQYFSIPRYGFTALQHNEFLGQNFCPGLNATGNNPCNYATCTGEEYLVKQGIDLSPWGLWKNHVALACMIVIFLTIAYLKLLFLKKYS

CC(C)CCO
inactive: all assays above

O=C(O)c1cccc(N(Cc2cccnc2)c2ccc(OC(F)F)c(OC(F)F)c2)c1
active: [2] 50 µM | [5] 90.6 µM | [8] 83.3 µM | [10] 79.9 µM | [18] 0.00316 µM
inactive: all other assays above

CCCC(=O)OCC
inactive: all assays above

CCN(C(=O)c1cc(C)cc(OC[C@H](C)Nc2ccncc2)c1)C(C)C
active: [4] 33.8 µM | [5] 25.1 µM | [8] 33.8 µM | [9] 20.1 µM | [10] 6.7 µM | [14] 23.7 µM | [15] 55 µM | [17] 0.143 µM | Caspase-3 (Homo sapiens) 19.6 µM
inactive: all other assays above

Oc1ccc2c(c1)-c1ccccc1C2
active: [5] 25.1 µM
inactive: all other assays above

C1=CCCC=CCCC=CCC1
not listed: Caspase-3 (Homo sapiens) | [18]
inactive: all other assays above

O=C(NS(=O)(=O)/C=C/c1ccccc1)c1ccc(F)cc1Cl
active: [2] 10.8 µM | [5] 50 µM | [6] 4.56 µM | [14] 18.9 µM
inactive: all other assays above

CC(C)=CCC/C(C)=C\CO
not listed: Caspase-3 (Homo sapiens) | [18]
inactive: all other assays above

COC(=O)c1c(Cl)c(Cl)c(C(=O)OC)c(Cl)c1Cl
inactive: all assays above

CCNc1ccccc1
inactive: all assays above

Nc1nc2ncc(CNc3ccc(C(=O)N[C@@H](CCC(=O)O)C(=O)O)cc3)nc2c(=O)[nH]1
inactive: all assays above

O=C(O)CC(O)C(=O)O (stereo unspecified)
inactive: all assays above

CC(C)CCCCCCCOC(=O)CCCCC(=O)OCCCCCCCC(C)C
inactive: all assays above

Source: PubChem BioAssay (EPA / NIEHS)
